High-throughput results from PubChem.
Sampled rows, rich in hits. Any-hit rate of the full collection: about 6.7%.
C diff growth – C. difficile growth inhibitors, primary screen, HTS | Clostridium difficile clinical isolate growth, OD600, 24 h; hits give low values | growth activity, negative = inhibition, % at 16 µg/mL (by protocol) | 86,000 compounds, 0.25% hits | AID 1259249, 2017;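 active means mean growth activity at or below -80% and every replicate also at or below -80%; inconclusive means mean at or below -80% but some replicate above -80%; inactive means mean growth activity above -80%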;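 further: 0% = DMSO wells and -100% = levofloxacin 16 µg/mL wells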
Pf Dd2 inh – P. falciparum Dd2 growth inhibitors, primary screen, SYBR Green fluorescence, single dose replicates; 72 h; hits give low values; activity change, % at 10 µM; 94,000 compounds, 2.3% hits; AID 1159554, 2015; in the data active means activity change below about -80%; inconclusive means no clear call, values can overlap the other calls
T cruzi growth-1 – T. cruzi intracellular proliferation inhibitors, primary screen, cell-based, beta-gal Tulahuen parasites, NIH3T3 host, luminescence; T. cruzi beta-gal in NIH3T3, GalScreen luminescence, 90 h; inhibition, % at 8.34 µM; 77,000 compounds, 5.9% hits; AID 624255, 2012;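 active means mean inhibition above about 93%, with at least 55% of replicates each passing it, limit read from the data, passing the limit was not always enough; inconclusive means only one of those two conditions holds; inactive means neither condition holds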
T cruzi growth-2 – T. cruzi intracellular proliferation inhibitors, confirmation, cell-based, NIH3T3 host, beta-gal parasite, luminescence, cherry-pick; inhibition, % at 8.35 µM; AID 651739, 2012; T. cruzi beta-gal in NIH3T3, GalScreen luminescence, 90 h; 5,600 compounds, 72% hits; shares compounds with T cruzi growth-1;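 active means mean replicate inhibition above about 95% and at least 55% of replicates individually reaching it, limit read from the data; inconclusive means only one of the two criteria is met; inactive means neither criterion is met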
T cruzi growth-3 – inhibitors of intracellular T. cruzi replication, confirmation, NIH3T3 host cells, beta-gal parasites, cherry-pick, set 2 | shares compounds with T cruzi growth-1 | T. cruzi beta-gal in NIH3T3, GalScreen luminescence, 90 h | inhibition, % at 2.09 µM | 5,600 compounds, 21% hits;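 active means mean inhibition above about 95%, with at least 55% of replicates also reaching it, limit read from the data; inconclusive means meets just one of the two conditions; inactive means meets neither condition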;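 further: plate controls were neutral control median for no effect and positive control median for full effect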
NIH3T3 tox – cytotoxicity in mouse NIH/3T3 fibroblasts, confirmation, cytotoxicity control for T. cruzi proliferation inhibitor project, cell-based, cherry-pick, single point; 5,600 compounds, 14% hits; AID 651742, 2012; cytotoxicity (signal decrease), % at 8.35 µM; NIH/3T3 viability, CellTiter-Glo ATP luminescence, 90 h; shares compounds with T cruzi growth-1;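 active means mean signal decrease across replicates above about 35% based on untreated-well scatter, with enough replicates individually passing, limit read from the data; inconclusive means no rule stated though some were filed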;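 further: 0% = median of neutral control wells and 100% = median of positive control wells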
NIH3T3 tox 2 – NIH/3T3 fibroblast cytotoxicity, confirmation, cytotoxicity control, cell-based, cherry-pick, single point, set 2; shares compounds with T cruzi growth-1; NIH/3T3 viability, CellTiter-Glo ATP luminescence, 90 h; inhibition, % at 24.9 µM; 5,600 compounds, 56% hits; AID 651744, 2012;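 active means mean loss of cell viability signal at or above a set limit, and enough replicates individually reaching it; inconclusive means meets only the mean limit or only the replicate share; inactive means meets neither condition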;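 further: 0% = median of neutral control wells and 100% = median of positive control wells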
Starred values were filed as active, the others as inactive.

Screening C[C@H](CO)N1C[C@H](C)[C@@H](CN(C)C)Oc2ccc(NC(=O)CCN3CCOCC3)cc2C1=O returned C diff growth -1 and Pf Dd2 inh -2.
For CCCN(C)C[C@H]1Oc2ncc(-c3ccccc3F)cc2C(=O)N([C@H](C)CO)C[C@@H]1C the results were C diff growth 5, Pf Dd2 inh -66 and T cruzi growth-1 78.
Screening CN(C)CC(=O)N1[C@@H](C#N)[C@H](c2ccc(C#CC3CC3)cc2)[C@@H]1CO returned C diff growth 0, Pf Dd2 inh 0, T cruzi growth-1 96*, T cruzi growth-2 97*, T cruzi growth-3 45, NIH3T3 tox -19 and NIH3T3 tox 2 -10.
CC(=O)N(C)C[C@@H]1Oc2ncc(C#Cc3ccccc3F)cc2C(=O)N([C@H](C)CO)C[C@@H]1C was read as C diff growth -5, Pf Dd2 inh 5 and T cruzi growth-1 -19.
C[C@H]1CN([C@@H](C)CO)C(=O)c2c(c3ccccc3n2C)-c2ccccc2CO[C@@H]1CN(C)S(=O)(=O)c1cccc(C#N)c1 was read as C diff growth 1, Pf Dd2 inh -30 and T cruzi growth-1 60.
COc1ccc(S(=O)(=O)Nc2ccc3c(c2)C(=O)N([C@@H](C)CO)C[C@H](C)[C@@H](CN(C)Cc2ccc(C(F)(F)F)cc2)OCCCC[C@H](C)O3)cc1 was read as C diff growth 14, Pf Dd2 inh -44 and T cruzi growth-1 89.
`C/C=C/c1cnc2c(c1)C(=O)N([C@@H](C)CO)C[C@H](C)[C@H](CN(C)Cc1ccc(F)cc1)O2` gave C diff growth 5, Pf Dd2 inh 6, T cruzi growth-1 114*, T cruzi growth-2 75, T cruzi growth-3 18, NIH3T3 tox 23 and NIH3T3 tox 2 48*.
Screening C[C@@H]1CN([C@@H](C)CO)C(=O)c2cc(NS(=O)(=O)c3ccc(Cl)cc3)ccc2O[C@@H]1CN(C)S(=O)(=O)c1ccc(Cl)cc1 returned C diff growth 9, Pf Dd2 inh 29, T cruzi growth-1 inconclusive, T cruzi growth-2 113*, T cruzi growth-3 42, NIH3T3 tox 28 and NIH3T3 tox 2 65*.
For OC[C@@H]1[C@H](c2ccc(-c3ccccc3F)cc2)[C@@H]2CN(Cc3cccnc3)CCCCN12 the results were C diff growth 2, Pf Dd2 inh -12 and T cruzi growth-1 89.
`O=C(Nc1ccc(F)cc1)N1CCCCN2[C@@H](CO)[C@H](c3ccc(-c4ccccc4F)cc3)[C@@H]2C1` gave C diff growth 36, Pf Dd2 inh -31, T cruzi growth-1 106*, T cruzi growth-2 87, T cruzi growth-3 90, NIH3T3 tox 55* and NIH3T3 tox 2 104*.
`C[C@H]1CN([C@@H](C)CO)C(=O)c2cc(NC(=O)Nc3ccc4c(c3)OCO4)ccc2O[C@H]1CN(C)Cc1ccc(Cl)c(Cl)c1` gave Pf Dd2 inh 43 and T cruzi growth-1 -84.
For CN1C(=O)c2cc(NC(=O)c3ccc(F)c(F)c3)ccc2OC[C@@H]2O[C@@H](CC(=O)N[C@H]3CCN(Cc4ccccc4)C3)CC[C@@H]21 the results were T cruzi growth-1 101*, T cruzi growth-2 106*, T cruzi growth-3 68, NIH3T3 tox 3 and NIH3T3 tox 2 10.
For C[C@H](CO)N1C[C@H](C)[C@@H](CN(C)S(=O)(=O)c2ccccc2F)Oc2cc(C#Cc3cccc(F)c3)ccc2S1(=O)=O the results were C diff growth 13, Pf Dd2 inh -70, T cruzi growth-1 107*, T cruzi growth-2 99*, T cruzi growth-3 116*, NIH3T3 tox 26 and NIH3T3 tox 2 43*.
CCC(=O)N1C[C@@H](C)[C@@H](OC)CN(C)C(=O)c2ccc(NC(=O)NC(C)C)cc2OC[C@@H]1C was read as Pf Dd2 inh -1 and T cruzi growth-1 33.
For CC(C)C#Cc1ccc2c(c1)O[C@H](CN(C)C(=O)c1ccncc1)[C@H](C)CN([C@H](C)CO)S2(=O)=O the results were C diff growth -2, Pf Dd2 inh 26 and T cruzi growth-1 39.
`COc1ccc(S(=O)(=O)Nc2ccc3c(c2)C(=O)N([C@H](C)CO)C[C@H](C)[C@H](CN(C)S(=O)(=O)c2ccc(F)cc2)OCCCC[C@@H](C)O3)cc1` gave C diff growth 11, Pf Dd2 inh 14 and T cruzi growth-1 -2.
Screening C[C@@H]1CN([C@H](C)CO)C(=O)c2cc(NS(=O)(=O)c3ccc(Cl)cc3)ccc2O[C@@H](C)CCCCO[C@@H]1CN(C)S(=O)(=O)c1ccc(Cl)cc1 returned C diff growth 2, Pf Dd2 inh -73, T cruzi growth-1 inconclusive, T cruzi growth-2 100*, T cruzi growth-3 112*, NIH3T3 tox -13 and NIH3T3 tox 2 inconclusive.
Screening CCCNC(=O)N1[C@H](CO)[C@H](c2ccc(C3=CCCC3)cc2)[C@@H]1C#N returned C diff growth -2, Pf Dd2 inh 13 and T cruzi growth-1 27.
N#C[C@H]1[C@H](c2ccc(C#CC3CCCC3)cc2)[C@@H](CO)N1C(=O)c1cccc(F)c1 was read as C diff growth -3 and Pf Dd2 inh -53.
CC(C)NC(=O)N1[C@H](CO)[C@H](c2ccccc2)[C@@H]1CNCc1ccccc1 was read as C diff growth 1 and Pf Dd2 inh -54.
For COc1ccc2c3c(n(C)c2c1)[C@@H](CO)N(C(=O)C1CCC1)CC31CN(C)C1 the results were C diff growth -6 and Pf Dd2 inh 5.
Screening O=C(Nc1ccc2c(c1)[C@@H]1C[C@H](CC(=O)N3CCc4ccccc4C3)O[C@H](CO)[C@@H]1O2)c1cccnc1 returned Pf Dd2 inh -36 and T cruzi growth-1 8.
